Consider 39 compounds from PubChem BioAssay (NCATS).

Results filed as inconclusive are left out. Values without a mark were called inactive. Calls come from the whole dose curve; as a rule, active = well fitted curve in either direction with a large enough effect (not every such curve was filed as active); inconclusive = small, poorly fitted or top-dose-only effect, or another doubt; inactive = flat fitted curve, though single readings scatter.
% is set by controls: 0 for no effect and ±100 for the full control effect.

The assay in a line: Stat Signaling Pathway (AID 446).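 Note: ME-180 cervical cancer cells given 40 pM IL-6 alongside compound; SIE-controlled beta-lactamase reporter measured as 460/530 nm FRET emission ratio.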 The following applies: ME-180 (cervical carcinoma) SIE beta-lactamase reporter, IL-6 stimulated, 5 h; at 17.2 µM (top of the series) unless noted. The essentials:
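ME-180 cells carrying a SIE-driven beta-lactamase reporter are stimulated with 40 pM IL-6 for 5 h at 37C in the presence of compound. The 460/530 nm FRET substrate ratio is read after 2.5 h at RT. Data are normalised to 300 pM IL-6 and to 125 nM JAK inhibitor controls.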
Regarding `COc1ccc(C2CC(c3ccccc3)Nc3nc(N)nn32)cc1` (centres undefined), the activity, negative = inhibition was 1.39%.
On to `CC1(C)Cc2c(c(-c3ccccc3)[nH]c(=O)c2C#N)CS1`, for which the activity, negative = inhibition was -8.62%.
For the compound `O=C(NCCCn1ccnc1)c1cccnc1`, the activity, negative = inhibition was 6.38%.
To `COc1cc([C@@H]2[C@H]3CN(C)CC=C3C(C#N)=C(N)C2(C#N)C#N)cc2c1OCO2` belongs 10.9%; to `CNC(=O)c1cc2ccccc2o1`, 2.75%.
Next, `CCOC(=O)c1[nH]c2ccccc2c1NC(=O)CCN1CCN(C(=O)OCC)CC1`: -0.665%; `CC(=O)N1CCN(C2c3cccc4cccc(c34)C2NS(=O)(=O)c2ccccc2)CC1` (centres undefined): 2.23%; `Cc1c(NC(=O)c2ccc(=O)oc2)c(=O)n(-c2ccccc2)n1C`: 2.43%.
With `CCOc1ccc(C2C(C(=O)c3ccc(C)o3)=C(O)C(=O)N2CCCN(CC)CC)cc1` (centres undefined), the activity, negative = inhibition was 6.24%.
To `COc1ccc(-c2c3c([nH]c(=S)c2C#N)CCC3)cc1` belongs -7.04%; to `COc1ccc(OCC(=O)N2CCN(C(=O)c3cccc4ccccc34)CC2)cc1`, -1.16%; to `Cc1[nH]nc2cn[nH]c12`, 4.46%.
To `S=c1[nH]nc(-c2ccccc2)n1Cc1ccccc1` belongs 6.25%; to `COc1cccc(OC)c1-c1nn2c(-c3ccco3)nnc2s1`, -4.43%; to `CC1(C)CN(O)CCN1O`, 7.69%.
To `Cc1cc(/C(O)=C2\C(=O)C(=O)N(CCN(C)C)C2c2ccncc2)ccc1OCc1ccccc1` (centres undefined) belongs 4.75%.
`COc1ccccc1NC(=O)CSc1nnc(-c2ccc(NC(C)=O)cc2)n1C`: the activity, negative = inhibition is -0.879%.
To `CCOC(=O)c1c(C)[nH]c(/C(C)=N/O)c1C` belongs -8.45%.
Next, `COC(=O)CSc1nnc(C)c(=O)[nH]1`: 5.67%.
To `Cc1ccc2c(c1)C(CCN)C(=O)N2Cc1ccccc1` (centres undefined) belongs 5.36%.
Consider `CC(C)(C#N)C(C)(C)c1nn[nH]n1`, for which the activity, negative = inhibition was 8.72%.
On to `Cc1cc(NC(CC(C)C)C(=O)O)nc(Cc2ccccc2)n1` (centres undefined), for which the activity, negative = inhibition was 5.49%.
To `CCOC(=O)c1c(C)oc2ccc(OCC(=O)C(C)(C)C)cc12` belongs -10.1%.
To `CCOC(=O)C1CCCN(c2nc3ccccc3nc2C(C#N)C(=O)OCCOC)C1` (centres undefined) belongs -2.06%.
To `Cc1nn(CC(=O)NCCN2CCOCC2)c(=O)c2ccccc12` belongs 8.76%; to `CCc1ccc2c(c1)C(C)=CC(C)(C)N2`, -8.11%.
On to `Nc1nnnn1/N=C/c1ccccn1`, for which the activity, negative = inhibition was -2.26%.
As for `CCOC(=O)CC(C#N)c1cn(C)c2ccccc12` (centres undefined), the activity, negative = inhibition was 3.49%.
Next, `Oc1ccc2ccccc2c1C=NC12CN3CCN(CN(C3)C1)C2`: -13.6%; `CCOC(=O)CNS(=O)(=O)c1cc(-c2n[nH]c(=O)c3ccccc23)ccc1C`: -10.1%; `O=C(CN1C2=NCCN2c2ccccc21)N1CCOCC1`: 8.05%.
To `COc1cccc(NC(=O)CSC2=C(C#N)C(c3ccco3)C3=C(CCCC3=O)N2)c1` (centres undefined) belongs -7.07%; to `OCCOCCNc1ncnc2c1cnn2-c1ccccc1`, -1.47%.
To `CCN(CC)C(=O)CSC1=C(C#N)C(c2cccs2)C=C(C)N1` (centres undefined) belongs 6.46%; to `COc1ccccc1C(CC(=O)Nc1nccs1)c1ccco1` (centres undefined), -11.3%; to `Cn1c(=O)c2c(nc(Br)n2Cc2ccc3ccccc3c2)n(C)c1=O`, -5.3%.
Consider `O=C(O)CC(NCc1ccco1)C(=O)OCCc1ccccc1` (centres undefined), for which the activity, negative = inhibition was 0.0661%.
Consider `CCSc1nnc(NC(=O)C(C)(C(F)(F)F)C(F)(F)F)s1`, for which the activity, negative = inhibition is -24.8%.
Take `COC(=O)COc1ccc(Oc2nc(SC)nc(N(C)C)n2)nn1`: the activity, negative = inhibition was -4.81%.
